Compound activity: PubChem, National Center for Advancing Translational Sciences (NCATS)
In the library only some 9.5% were active in any assay of this set; here they are far more common.
Tau fibril ThT: inhibitors of human tau fibril formation, thioflavin T binding | 270,000 compounds, 2.1% hits | Potency, µM (highest dose often 57.4 µM), for inactives: at the top dose activity, negative = inhibition, most hits filed as inhibitors | recombinant tau K18 P301L, heparin-induced fibrillization, ThT fluorescence; further: nearly all actives have a fitted effect of over 55% in size
Target sequence (P10636 561-689 P618L limits assumed): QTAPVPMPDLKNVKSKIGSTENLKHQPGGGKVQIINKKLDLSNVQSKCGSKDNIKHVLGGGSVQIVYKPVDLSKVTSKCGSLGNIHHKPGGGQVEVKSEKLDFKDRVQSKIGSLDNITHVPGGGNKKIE
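Heparin-induced fibrillization of the P301L-mutant K18 repeat-domain fragment of human tau was followed by ThT binding in quantitative high-throughput format.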
HPGD inh: blocks human HPGD enzyme activity; Potency, µM, without a hit: at the top dose activity change, negative = inhibition, actives largely listed as inhibitors; 150,000 compounds, 4.3% hits; AID 894; purified HPGD, NADH fluorescence kinetic, PGE2 substrate; P15428; active means well fitted inhibition curve with a large enough effect, not every such curve was filed as active; inconclusive means small, poorly fitted or top-dose-only effect, or another doubt; inactive means no such curve, though single readings can be large or run the other way
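NADH formation kinetics: reaction with 30 uM PGE2 and 1 mM NAD+ (final), 20 nM enzyme, Tris-HCl pH 8 with Tween 20, after 15 min compound preincubation at room temperature. Fluorescence change, last versus first of five reads.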
ALDH1A1 inh: ALDH1A1 (human) enzyme inhibition | P00352 | Purified ALDH1A1, NADH fluorescence, propionaldehyde substrate | Potency, µM (series often up to 75.3 µM), for inactives: at the highest dose activity, negative = inhibition, most hits filed as inhibitors | 220,000 compounds, 7.3% hits | AID 1030; active means well fitted inhibition curve with a large enough effect, not every such curve was filed as active; inconclusive means small, poorly fitted or top-dose-only effect, or another doubt; inactive means no such curve, though single readings can be large or run the other way;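 further: plate controls were no enzyme wells and a reference inhibitor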
NPSR antagonist: antagonists of human neuropeptide S receptor cAMP signaling | Q6W5P4 | CHO-NPSR cells, cAMP TR-FRET, antagonist mode | Potency, µM (top dose mostly 38.3 µM), for inactives: top-dose activity change, negative = inhibition, actives largely listed as inhibitors | 220,000 compounds, 1% hits; further: nearly all actives have a fitted effect of over 50% in size
Target sequence (Q6W5P4 whole entry, looked up): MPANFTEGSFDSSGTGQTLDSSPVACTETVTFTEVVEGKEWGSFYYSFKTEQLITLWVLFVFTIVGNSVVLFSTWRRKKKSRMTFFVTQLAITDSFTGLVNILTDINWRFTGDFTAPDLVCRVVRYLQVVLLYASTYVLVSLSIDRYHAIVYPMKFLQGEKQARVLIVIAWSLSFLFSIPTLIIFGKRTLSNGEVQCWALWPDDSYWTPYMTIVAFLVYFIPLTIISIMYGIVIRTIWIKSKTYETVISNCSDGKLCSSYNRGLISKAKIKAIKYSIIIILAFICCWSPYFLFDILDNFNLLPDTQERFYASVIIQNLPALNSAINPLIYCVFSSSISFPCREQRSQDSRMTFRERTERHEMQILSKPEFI
Tau fluor cs: counter-screen for tau fibril formation inhibitors. 280,000 compounds, 0.93% hits. tau K18 P301L Alexa594 fluorescence, heparin fibrillization. AID 1463. Potency, µM (doses to about 57.7 µM), without a hit: at the top dose activity change, negative = decrease; further: nearly all actives have a fitted effect of over 55% in size
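Human K18 P301L tau (15 uM unlabeled plus 0.24 uM Alexa 594-labeled, final) in 100 mM sodium acetate pH 7 was mixed with compound and 20 uM heparin and incubated 6 hr at 37 C.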
Tau FP inhib: inhibitors of human tau fibril formation; K18 P301L tau heparin fibrillization, Alexa594 FP, 6 h; Potency, µM (top dose mostly 57.7 µM), for inactives: at the top dose activity, negative = inhibition, actives largely listed as inhibitors; 280,000 compounds, 0.39% hits; AID 1468; further: nearly all actives have a fitted effect of over 55% in size
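Heparin (20 uM) drove fibril formation of recombinant tau K18 P301L, 15 uM unlabeled with 0.24 uM Alexa 594 label, for 6 hr at 37 C in 100 mM sodium acetate pH 7. Fluorescence polarization (555/632 nm) read 1 hr after 30 uM ThT.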
Active calls of the source: *; [ ] = remark or other dose. Unless noted, the call rests on the fitted dose curve; in most records, active means well fitted curve in the direction sought with a large enough effect; inconclusive means small, poorly fitted or top-dose-only effect, or another doubt; inactive means no such curve, though single readings can be large; an effect the other way counts as inactive or inconclusive. Unless noted, on the % scale 0 is the no-effect control and ±100 the full control effect; potency means the concentration at half of the fitted maximal effect.

For Cc1ccccc1N1CCN(C(=S)c2ccc(-c3cccc([N+](=O)[O-])c3)o2)CC1 the results were Tau fibril ThT inconclusive, ALDH1A1 inh 8.9µM*, NPSR antagonist -4%, Tau fluor cs -25% and Tau FP inhib 10%.
`CC(=O)C1C(=O)C=C(c2ccco2)CC1c1ccccc1` (stereo unspecified) gave Tau fibril ThT inconclusive, HPGD inh -26%, ALDH1A1 inh 25µM*, NPSR antagonist -23%[46.1 µM], Tau fluor cs -15% and Tau FP inhib -9%.
For COc1ccc(C)cc1NC(=O)N1CCN(c2cc(-c3noc(C)n3)ccc2C)CC1 the results were Tau fibril ThT -6%, Tau fluor cs -15% and Tau FP inhib 0%.
For CC(C)c1ccccc1S(=O)(=O)c1cc(N)c2ncccc2c1[N+](=O)[O-] the results were Tau fibril ThT inconclusive, HPGD inh -17%, ALDH1A1 inh -7%, Tau fluor cs inconclusive and Tau FP inhib inconclusive.
`N[C@@H](Cc1ccc(O)cc1)C(=O)O` gave Tau fibril ThT -5%, HPGD inh -9%, ALDH1A1 inh 5%, Tau fluor cs -3% and Tau FP inhib -4%.
Screening CN(Cc1nc(Cc2cccc(C(F)(F)F)c2)no1)C1CC(C)(C)NC(C)(C)C1 returned Tau fibril ThT -9%, ALDH1A1 inh -1%, NPSR antagonist 0%, Tau fluor cs -5% and Tau FP inhib 3%.
Screening O=C(CN1CCC(C(=O)c2ccc(Cl)cc2)CC1)Nc1ccc2c(c1)OCCO2 returned Tau fibril ThT -16%, HPGD inh -10%, ALDH1A1 inh -8%, NPSR antagonist inconclusive, Tau fluor cs -13% and Tau FP inhib -3%.
`Cc1ccc(S(=O)(=O)N2CCN(C(=O)C3Cc4ccccc4CN3C(=O)c3ccco3)CC2)cc1` (stereo unspecified) gave Tau fibril ThT -4%, HPGD inh -10%, ALDH1A1 inh 8.9µM*, NPSR antagonist -18%[46.1 µM], Tau fluor cs 1% and Tau FP inhib 0%.
Screening COc1ccc(C(=O)n2nc(C)cc2C)cc1OC returned Tau fibril ThT 0%, HPGD inh -9%, ALDH1A1 inh 3%, NPSR antagonist -1%[46.1 µM], Tau fluor cs -1% and Tau FP inhib -2%.
For CCc1cccc(NC(=O)CCS(=O)(=O)c2ccc(C)cc2)c1 the results were Tau fibril ThT -4%, Tau fluor cs -13% and Tau FP inhib inconclusive.
COC(=O)c1ccc(-c2nn(C)c(=O)c3ccccc23)cc1 was read as Tau fibril ThT -15%, HPGD inh inconclusive, ALDH1A1 inh inconclusive, NPSR antagonist 5%[46.1 µM], Tau fluor cs -4% and Tau FP inhib -7%.
For O=C1NC(=S)CN1c1ccccc1 the results were Tau fibril ThT 32µM*, NPSR antagonist 17%, Tau fluor cs -19% and Tau FP inhib inconclusive.
For Cc1cc(C)nc(N2CCCC(C(=O)Nc3ccc4nc(C)c(C)nc4c3)C2)n1 (stereo unspecified) the results were Tau fibril ThT -17%, HPGD inh -14%, ALDH1A1 inh 16µM*, NPSR antagonist -11%[46.1 µM], Tau fluor cs -13% and Tau FP inhib 1%.
For Cc1cc(N)n(Cc2cccs2)n1 the results were Tau fibril ThT 8%, ALDH1A1 inh -3%, NPSR antagonist -7%, Tau fluor cs 4% and Tau FP inhib 7%.
For Cc1sc2nc(CN3CCOCC3)nc(NS(=O)(=O)c3ccccc3)c2c1C the results were Tau fibril ThT 1%, HPGD inh -12%, ALDH1A1 inh inconclusive, NPSR antagonist 4%[46.1 µM], Tau fluor cs 3% and Tau FP inhib 5%.
`S=C(NCc1ccncc1)Nc1cccc(Cl)c1` gave Tau fibril ThT 7%, HPGD inh -1%, ALDH1A1 inh -2%, NPSR antagonist 16%, Tau fluor cs 7% and Tau FP inhib -4%.
CCC1(C(=O)OC)NC(c2ccco2)C2C(=O)N(c3ccccc3)C(=O)C21 (stereo unspecified) was read as Tau fibril ThT inconclusive, HPGD inh -5%, ALDH1A1 inh inconclusive, NPSR antagonist 2%[7.67 µM], Tau fluor cs -17% and Tau FP inhib -10%.
`CCCCc1nc2c(c3c1C[C@H](C)OC3)CN(S(=O)(=O)c1ccc(NC(C)=O)cc1)CC2` gave Tau fibril ThT -6%[11.5 µM], HPGD inh -2%, ALDH1A1 inh 5%[13.5 µM], Tau fluor cs -8%[11.6 µM] and Tau FP inhib -6%[11.6 µM].
`Cc1ccc(CS(=O)(=O)c2ncc(Cl)c(C(=O)Nc3nc4ccc(F)cc4s3)n2)cc1` gave Tau fibril ThT 14µM*, Tau fluor cs -24% and Tau FP inhib -11%.
`O=C(COC(=O)C1CC2C=CC1C2)Nc1ccccc1F` (stereo unspecified) gave Tau fibril ThT 8%, ALDH1A1 inh 13µM*, NPSR antagonist -2%, Tau fluor cs 6% and Tau FP inhib 8%.
`CC(NS(=O)(=O)/C=C/c1ccccc1)C(=O)NCCc1ccc(S(N)(=O)=O)cc1` (stereo unspecified) gave Tau fibril ThT -9%, ALDH1A1 inh -4%, NPSR antagonist 14%, Tau fluor cs -1% and Tau FP inhib 0%.
For CN(C)c1ccc(/C=C2/C(=O)N(c3ccc([N+](=O)[O-])cc3)N=C2N2CCOCC2)cc1 the results were Tau fibril ThT 16µM*, HPGD inh -10%, ALDH1A1 inh 1.3µM*, NPSR antagonist -8%[46.1 µM], Tau fluor cs inconclusive and Tau FP inhib -6%.
Screening COc1ccc(Nc2nc(Cl)nc(N3CCN(c4ccc(OC)cc4)CC3)n2)cc1 returned Tau fibril ThT inconclusive, ALDH1A1 inh -2%, NPSR antagonist 50%, Tau fluor cs inconclusive and Tau FP inhib 2%.
For O=S(=O)(c1ccccc1F)N1CCN(CC(O)c2ccccc2)CC1 (stereo unspecified) the results were Tau fibril ThT 2%, ALDH1A1 inh -4%, NPSR antagonist 2%, Tau fluor cs 4% and Tau FP inhib 5%.
O=C(O)C1CC(=O)n2c(nc3ccccc32)S1 (stereo unspecified) was read as Tau fibril ThT -7%, HPGD inh -17%, ALDH1A1 inh 25µM*, NPSR antagonist -3%[46.1 µM], Tau fluor cs 7% and Tau FP inhib 11%.
Screening CCCc1nnc(NC(=O)Cc2coc3cc(C)cc(C)c23)s1 returned Tau fibril ThT -4%, Tau fluor cs -11% and Tau FP inhib inconclusive.
For Cc1cccc(-n2ncc3c(N4CCCC4)ncnc32)c1 the results were Tau fibril ThT inconclusive, HPGD inh -6%, ALDH1A1 inh inconclusive, NPSR antagonist -7%[46.1 µM], Tau fluor cs 4% and Tau FP inhib 10%.
Screening CC(C)=CCC/C(C)=C/CO/N=C1/[C@H]2O[C@@H]2[C@@H](O)[C@H]2[C@H]1CCn1c(=O)n(-c3ccccc3)c(=O)n12 returned Tau fibril ThT -12%[11.5 µM], ALDH1A1 inh inconclusive, Tau fluor cs -17%[11.6 µM] and Tau FP inhib 3%[11.6 µM].
